Compound activity: PubChem, National Center for Advancing Translational Sciences (NCATS)
ATXN viability: viability counter-screen for ATXN expression inhibitors; S2 cells (HEK-293 line with an ATXN2-luciferase reporter) viability, CellTiter-Fluor protease fluorescence, 24 h; Potency, µM (doses to about 56.7 µM), actives largely listed as cytotoxic; actives 0.49% (n = 400,000); AID 651635; note: potency is the fitted concentration of half-maximal effect; nearly all actives have a fitted effect of over 40% in size
TGFb SMAD3 inh: blocks TGF-b signaling; HepG2 CAGA-GFP TGF-b/SMAD3 reporter, GFP fluorescence, 18 h; TGF-beta stimulated, 500 pg/mL final; AID 588855; actives 1.2% (n = 410,000); Potency, µM (titrated, usually from 46.1 µM), for the others: top-dose activity, negative = inhibition, hits mostly inhibitors; note: potency is the fitted concentration of half-maximal effect; % is set by controls: 0 for no effect and ±100 for the full control effect; nearly all actives have a fitted effect of over 65% in size
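Smad-responsive CAGA-GFP expression was quantified in HEPG2 cells exposed to compounds and 500 pg/mL final TGF-beta for 18 h at 37 degrees C; unstimulated wells defined full inhibition.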
Giardia killer: Giardia lamblia killing; Giardia lamblia trophozoite viability; activity change, % at 7.66 µM, hits read low; actives 0.15% (n = 340,000); in the data active = activity change below about -80%; inconclusive = between about -30% and that limit;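 note: parasites exposed to compound for two days anaerobically before the ATP read; % is set by controls: 0 for no effect and ±100 for the full control effect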
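Trophozoite viability was measured as ATP-dependent luminescence, read 15-30 min after reagent addition. Before that, parasites at 100 cells/well were exposed to compounds for 48 h, anaerobically, at 37 deg C.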
ATXN2 expr inh: reduces ATXN2 reporter expression in HEK-293 cells; actives 0.72% (n = 360,000); Potency, µM (series often up to 57 µM), for inactives: at the top dose activity change, negative = inhibition, hits mostly inhibitors; HEK-293 ATXN2-luciferase reporter, luminescence, 24 h; AID 1745845; note: potency is the fitted concentration of half-maximal effect; % is set by controls: 0 for no effect and ±100 for the full control effect; nearly all actives have a fitted effect of over 55% in size
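qHTS (up to 57 uM final) was run with 24 h compound exposure of reporter cells at 37 °C. Each well was multiplexed: SteadyGlo luminescence measured ATXN2-luciferase expression after a fluorogenic Gly-Phe-AFC viability readout (25 uM final).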
uPA generation: inhibitors of cell surface uPA generation; cell surface uPA generation assay, qHTS; Potency, µM (top dose mostly 38.3 µM), for inactives: at the top dose activity change, negative = inhibition, usual class: inhibitors; actives 0.31% (n = 330,000); AID 540303; active = well fitted inhibition curve with a large enough effect; inconclusive = small, poorly fitted or top-dose-only effect; inactive = no such curve, though single readings can be large or run the other way; tested in mouse RAW 264.7 cells; note: potency is the fitted concentration of half-maximal effect; % is set by controls: 0 for no effect and ±100 for the full control effect; nearly all actives have a fitted effect of over 55% in size
HepG2 tox-1: counter-screen for TGF-b inhibitors: cytotoxicity in HepG2 cells; HepG2 CAGA-GFP viability, ATP luminescence, 18 h; Potency, µM (series often up to 46.1 µM), for inactives: top-dose activity change, negative = cytotoxicity, most hits filed as cytotoxic; actives 0.76% (n = 410,000); note: potency is the fitted concentration of half-maximal effect
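HepG2 CAGA-GFP cells (1000/well, DMEM with 1% FBS) received compound, then TGF-beta at 500 pg/mL final, and were incubated 18 hours at 37 degrees C. Viability was read by CellTiter-Glo luminescence. Media-only wells were set as complete cell-killing and DMSO as no toxicity.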
TGFb CAGA inh: TGF-b pathway inhibition, cherry-pick retest; shares compounds with TGFb SMAD3 inh; HepG2 CAGA-GFP TGF-b reporter, GFP fluorescence, 18 h; cells stimulated with TGF-beta, 500 pg/mL; Potency, µM (doses to about 46.1 µM), without a hit: at the top dose activity, negative = inhibition, actives largely listed as inhibitors; actives 63% (n = 1,600); AID 720534; note: potency is the fitted concentration of half-maximal effect; % is set by controls: 0 for no effect and ±100 for the full control effect; nearly all actives have a fitted effect of over 65% in size
HepG2 tox-2: counter-screen for TGF-b inhibitors: cytotoxicity in HepG2 cells. shares compounds with TGFb SMAD3 inh. HepG2 CAGA-GFP viability, ATP luminescence, 18 h; cells stimulated with TGF-beta, 500 pg/mL. Potency, µM (titrated, usually from 46.1 µM), without a hit: at the top dose activity, negative = cytotoxicity, usual class: inhibitors. actives 27% (n = 1,600); note: potency is the fitted concentration of half-maximal effect; % is set by controls: 0 for no effect and ±100 for the full control effect; nearly all actives have a fitted effect of over 70% in size
CCL64 TGFb inh: blocks TGF-b signaling in CCL64 reporter cells. shares compounds with TGFb SMAD3 inh. CCL64 CAGA-GFP reporter, TGF-b stimulated, GFP fluorescence, 18 h. Potency, µM (highest dose often 46.1 µM), inactives show top-dose activity, negative = inhibition, hits mostly inhibitors. actives 41% (n = 1,600). AID 720536; note: potency is the fitted concentration of half-maximal effect; nearly all actives have a fitted effect of over 65% in size
COP TGFb inh: TGF-b inhibition validated with COP promoter; shares compounds with TGFb SMAD3 inh; HepG2 COP-GFP TGF-b reporter, GFP fluorescence, 18 h; cells stimulated by added recombinant TGF-beta; Potency, µM (top dose mostly 46.1 µM), without a hit: at the highest dose activity, negative = inhibition, hits mostly inhibitors; actives 3% (n = 1,600); AID 720537; note: potency is the fitted concentration of half-maximal effect; nearly all actives have a fitted effect of over 70% in size
* = called active by the depositor; i = inactive; ? = inconclusive; / = no result shown; ! = not active in a repeat; [ ] = dose if it differs, or a comment. An excerpt weighted towards active compounds, which were near 2.6% of everything screened. Unless noted, calls come from the whole dose curve; as a rule, active = well fitted curve in the direction sought with a large enough effect; inconclusive = small, poorly fitted or top-dose-only effect, or another doubt; inactive = no such curve, though single readings can be large; an effect the other way counts as inactive or inconclusive.

SMILES	ATXN viability	TGFb SMAD3 inh	Giardia killer	ATXN2 expr inh	uPA generation	HepG2 tox-1	TGFb CAGA inh	HepG2 tox-2	CCL64 TGFb inh	COP TGFb inh
Cc1cnc(-n2ncc(C(=O)NCCN3CCOCC3)c2-c2cccs2)nc1-c1ccc(F)cc1	i	/	/	/	/	/	/	/	/	/
COc1cccc(C2(CC(=O)N3CCCOc4c(cccc4OC)C3)CC(=O)N(C)C2=O)c1 (stereo not drawn)	i	/	/	/	/	/	/	/	/	/
O=C(Nc1ccc(Br)cc1)c1cc(S(=O)(=O)NC2CCCC2)ccc1F	?	?	/	?	/	-61%	/	/	/	/
Cc1cccc(CN2CCC(C(=O)Nc3cccc(-c4cccc(F)c4)c3)CC2)n1	i	?	3	?	-21%	-38%	/	/	/	/
CSc1ccccc1NC(=O)C(C)N(C)CC(=O)N1CCN(Cc2ccccc2)CC1 (stereo not drawn)	i	?	-16	-18%	-2%	1%	?	0%	5%	4%
CN(C)c1ccc(C=O)c(O)c1	/	12%	/	/	/	23%	/	/	/	/
COc1ccc(CNC(=O)[C@@H]2CC=C[C@@H]3CCN(Cc4ccc(Cl)c(Cl)c4)C(=O)[C@@H]32)cc1	?	16µM*	0	?	?	-13%	21µM*	?	?	30%
COc1ccccc1CCC(=O)N(C)CC(=O)Nc1ccc(Cl)c(C(F)(F)F)c1	i	11µM*	23	-8%	-4%	-9%	?	-20%	?	-1%
CCO[C@@H]1OC(C(=O)NCc2nc3ccccc3[nH]2)=C[C@H](C(C)(C)C)[C@H]1CCCO	?	1.6µM*	-15	4%	?	-5%	?	6%	?	-25%
CCOC(=O)c1cc(-c2ccccc2)n(CCCC(=O)Nc2ccc(C)cc2C)c1C	/	0%	/	/	/	-26%	/	/	/	/
CC1(C)CC(=O)c2cc(C(=O)Nc3ccccc3)c(=O)[nH]c2C1	/	28%	/	/	/	1%	/	/	/	/
CCn1c(-c2ccccc2F)nc2cc(NC(C)=O)cc(C(=O)N3CCC[C@H]3C(=O)OC)c21	i	/	/	/	/	/	/	/	/	/
CC(C)(C)OC(=O)NCCc1nnc(SCc2cccc(Cl)c2)o1	i	7.9µM*	-2	-20%	2%	-60%	-5%	-10%	10%	-11%
Cc1ccccc1OCCn1cc(C=O)c2ccccc21	i	?	-4	-6%	-6%	-34%	/	/	/	/
COCCNC(=O)CCn1c(=O)c2cc(OC)c(OC)cc2n(CC(=O)Nc2ccc(F)c(Cl)c2)c1=O	i	-12%	/	4%	/	-20%	/	/	/	/
COc1ccc(C)cc1S(=O)(=O)N(CC(=O)NCc1ccc(Cl)cc1)Cc1ccccc1	i	13µM*	1	0%	-19%	-1%	?	?	?	43%
O=C(CCN1CCOCC1)c1ccc2c(c1)OCCO2	i	10µM*	-1	-6%	-8%	-99%	21µM*	23µM*	?	?
O=C(NCCCCCCNC(=O)c1ccccc1O)c1ccccc1O	i	8.9µM*	-7	-20%	-2%	-35%	?	?	?	11%
CN(CC1CCCO1)S(=O)(=O)c1ccc(C(=O)Nc2nccs2)cc1 (stereo not drawn)	i	-13%	-22	/	15%	-20%	/	/	/	/
CCOC(=O)CNC(=O)CSc1nnc(Cn2c(=O)sc3ccccc32)n1-c1ccccc1C	i	?	2	2%	/	-29%	?	-5%	4%	1%
CCN(CC)C(=S)SSC(=S)N(CC)CC	71µM*!	?	-24	?	?	-56%	/	/	/	/
O=[N+]([O-])c1cccc(NC(=S)Nc2nc(-c3ccccc3Cl)cs2)c1	?	3.5µM*	-8	-36%	-9%	-28%	3.7µM*	6.5µM*	6.5µM*	47%
Nc1cc2nn(-c3ccccc3)nc2cc1Cl	i	2.2µM*	3	63%[11.3 µM]	-10%	-45%	3.3µM*	1.8µM*	16%	69%
Cc1cc(NC(=O)c2ccc([N+](=O)[O-])o2)ccc1NC(=O)c1ccco1	?	7.1µM*	-94*	-8%	?	-108%	4.1µM*	21µM*	?	-50%
C(=C\c1ccccc1)/CN1CCN(C(CCc2ccccc2)c2nnnn2C2CCCC2)CC1 (stereo not drawn)	?	11µM*	/	-29%	/	-3%	21µM*	?	?	60%
CN1CCN(Cc2cc(COCc3ccccc3)c3cccnc3c2O)CC1	?	4.5µM*	-12	4µM*	-12%	-30%	-18%	?	7.3µM*	5%
O=C(Nc1ccc(N2CCN(C(=O)c3cccs3)CC2)c(Cl)c1)c1ccco1	i	-7%	0	-16%	/	-14%	/	/	/	/
Cc1ccc(NC(=O)Nc2nnc(-c3ccncc3)s2)cc1C	i	7.9µM*	3	-34%	-2%	-44%	9.2µM*	?	?	27%
COc1cc(-c2nc3ccc4ccccc4c3c3c2CCC3)cc(OC)c1O	?	11µM*	7	?	-7%	-98%	/	/	/	/
O=C(Nc1nc(-c2ccccn2)cs1)c1ccc([N+](=O)[O-])o1	?	8.9µM*	?	?	-9%	-58%	15µM*	16µM*	?	17%
